Experimental findings from PubChem BioAssay AID2716 (Broad Institute, 2010) are described below.

About 3,300 (1%) of roughly 320,000 compounds were called active. For the sample, actives were picked, then their nearest neighbours and some compounds at random. A number with no mark means an inactive call.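 The calls were made as follows: active = every valid replicate shows activation above 250% relative to neutral control wells; inactive = the rest, any valid replicate at or below 250%.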

A short description of this assay: yeast Mot1-301 growth rescue at high temperature, primary screen, SUMOylation pathway inhibitor project, S. cerevisiae, ATP luminescence, 38.5C (AID 2716).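 Also: OY570 slx delta 5 strain wells were the positive control but not used for scaling.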 The note with it: S. cerevisiae Mot1-301 growth rescue, at 18.8 µM, stronger effect = higher value, percent above DMSO median, 100 means doubled.
As to `Cc1cc(C)cc(Oc2nc3c(C)cccn3c(=O)c2/C=C(\C#N)C(=O)NC2CCS(=O)(=O)C2)c1` (configuration not stated), the growth rescue is -14%.

Regarding `Cc1ccc(NC(=O)CSc2nnc(CNC(=O)c3ccccc3F)o2)cc1`, the growth rescue is 3.58%.

For the compound `COc1ccc(NS(=O)(=O)c2ccc(C(=O)Nc3c(C)n(C)n(-c4ccccc4)c3=O)cc2)cc1`, the growth rescue is -8.97%.

Regarding `CCCCn1c(-c2cccc(C)c2)nc2cc3[nH]c(=O)c(C(C)C)nc3cc21`, the growth rescue was -29.3%.

In the case of `COc1ccc(CNCCCO)cc1OC`, the growth rescue is -14.2%.

In the case of `O=C(CNC(=O)c1ccco1)NNC(=O)c1ccc(Br)cc1`, the growth rescue is 19.3%.

As to `COc1ccc(CNC(=O)COC(=O)c2ccc(C)c(S(=O)(=O)N3CCOCC3)c2)cc1OC`, the growth rescue was -6.82%.

Regarding `Cc1ccccc1N1CCN(CC(=O)NCc2ccc(Cl)cc2)CC1`, the growth rescue is 22%.

As to `CC(=O)N1CCN(S(=O)(=O)c2c(F)cc(F)c(Cl)c2F)CC1`, the growth rescue was 9.01%.

As to `N#CC(C#N)=CN=c1ccn(Cc2ccc(Cl)cc2Cl)cc1`, the growth rescue is 813% (active).

Regarding `Cc1cccn2c(=O)c3cc(C(=O)NCCN4CCOCC4)c(=N)n(Cc4cccnc4)c3nc12`, the growth rescue is -5.56%.

With `CC1Sc2ccc(C(=O)NCc3ccccc3Cl)cc2NC1=O` (configuration not stated), the growth rescue was -10.2%.

On to `[O-][n+]1ccc(OCc2ccccc2)cc1`, for which the growth rescue was -10%.

As for `O=C(CCNC(=O)c1ccc([N+](=O)[O-])cc1)Nc1ccccc1N1CCOCC1`, the growth rescue was -1.52%.

For the compound `CC(C)CC(=O)Nc1nnc(S(=O)(=O)N(C)c2ccc(Cl)cc2)s1`, the growth rescue is -15.6%.

As for `N#CC1=C(N)Oc2[nH]c(=S)[nH]c(=O)c2C12C(=O)Nc1ccccc12` (configuration not stated), the growth rescue is -12%.

Turning to `Cc1ccccc1CN1CCNC(=O)C1CC(=O)NCCC1=CCCCC1` (configuration not stated), the growth rescue is -4.34%.

Regarding `O=c1ccn(Cc2ccccc2Cl)cc1`, the growth rescue was 1.62%.

`Cc1ccc(-c2cc(C(=O)N/N=C/C=C/c3ccccc3)n[nH]2)o1`: the growth rescue was -7.96%.

Regarding `O=C(Nc1ccncc1)c1c(F)cccc1F`, the growth rescue is -9.16%.

In the case of `CC(=O)N(c1ccc2oc(=O)sc2c1)S(=O)(=O)c1ccc(C)cc1`, the growth rescue is 1.25%.

For the compound `Cc1cc(Nc2ccc(N3CCOCC3)cc2)c2cccc(C)c2n1`, the growth rescue was -0.464%.

`CCN1CCN(C(C(=O)NC2CCCC2)c2cc3c(cc2[N+](=O)[O-])OCO3)CC1` (configuration not stated): the growth rescue is -4.81%.

`Cc1ccc(CC2CC(=O)N(c3ccc4c(c3)OCCO4)C2=O)cc1` (configuration not stated): the growth rescue is 1800% (active).

On to `COc1ccccc1C(=O)NCC(=O)OCC(=O)Nc1nnc(-c2ccccc2)o1`, for which the growth rescue is 0.619%.

Consider `COc1cc(OC)cc(C(=O)Nc2nnc(SCC(=O)NCC3CCCO3)s2)c1` (configuration not stated), for which the growth rescue is -5.99%.

`COc1cccc(N(CC(=O)NCc2ccccc2)C(=O)CCC(=O)Nc2nccs2)c1`: the growth rescue was -6.15%.

With `CCNc1nc(N)nc(-c2cc(Cl)ccc2OC)n1`, the growth rescue was 263% (active).

On to `Cc1ccsc1C1C(C#N)=C(N)OC2=C1C(=O)CC(C)C2` (configuration not stated), for which the growth rescue was -1.54%.

Turning to `CCS(=O)(=O)N1CCCC(C(=O)NCCCN(C)Cc2ccccc2)C1` (configuration not stated), the growth rescue is 2.83%.

With `O=C(c1ccc(N2CCOCC2)c([N+](=O)[O-])c1)N1CCN(c2ccccc2F)CC1`, the growth rescue is -2.08%.

As to `O=C(Nc1nccs1)C1CCN(S(=O)(=O)c2ccc(Cl)c(C(F)(F)F)c2)CC1`, the growth rescue was 639% (active).

In the case of `CC(C)NC(=O)Nc1cccc2c1O[C@@H](CN(C)S(=O)(=O)c1ccc(F)cc1)[C@@H](C)CN([C@H](C)CO)C2=O`, the growth rescue was -15.3%.

Turning to `CCc1cc(=O)oc2cc(C)cc(OCC(=O)N3CCC[C@@H]3C(=O)O)c12`, the growth rescue is 694% (active).

As to `Cc1cc(OC(C)C(=O)Nc2ccc(S(=O)(=O)Nc3onc(C)c3C)cc2)cc(C)c1Cl` (configuration not stated), the growth rescue is -7.5%.

With `CN(C)c1nc(=Nc2cccc(Cl)c2)ss1`, the growth rescue is 331% (active).

On to `COc1ccc(C(C#N)(CC(=O)O)c2cnccn2)cc1OC` (configuration not stated), for which the growth rescue was -15.4%.

Turning to `N#C/C(=C(\O)CCl)c1nnc2n1CCCCC2`, the growth rescue was 10%.

Take `Cc1cccc(NC(=O)CN2CCN(C(=O)C3CCN(C(=O)/C=C/c4ccccc4)CC3)CC2)c1C`: the growth rescue is -7.86%.

Take `CC1CN(C(=S)Nc2ccc(S(N)(=O)=O)cc2)CC(C)O1` (configuration not stated): the growth rescue was -5.04%.

Turning to `Cc1ccc(O)c(CNc2nc3ccccc3n2C)c1`, the growth rescue is 913% (active).

In the case of `COc1ccccc1N1CCN(C(=O)C(=O)N/N=C/c2ccccc2F)CC1`, the growth rescue was 490% (active).

As to `O=C(COC(=O)c1ccc(N2CCCC2=O)cc1)c1ccc(OC(F)F)cc1`, the growth rescue is -26.3%.

Regarding `COc1ccc(C(C(=O)NC2CCCCC2)N(C(=O)c2snc(C(N)=O)c2N)c2ccccc2OC)cc1` (configuration not stated), the growth rescue was -0.518%.

On to `COc1ccc(C(=O)COC(=O)CN2C(=O)C3CC=CCC3C2=O)c(OC)c1` (configuration not stated), for which the growth rescue was 9.86%.

For the compound `O=C(CN1CCCC1)N1CCN(c2ccccc2)CC1`, the growth rescue is 0.51%.

In the case of `COCc1c(C(=O)N/N=C\c2cccnc2)nnn1-c1nonc1N`, the growth rescue was 0.433%.

With `COc1ccc(C)cc1NC(=O)C(Sc1ccccc1)c1ccccc1` (configuration not stated), the growth rescue is -9.29%.

Turning to `COc1ccc(C(C[N+](=O)[O-])n2nc(C)cc2C)cc1` (configuration not stated), the growth rescue is 383% (active).

Consider `COc1ccc(OCCC(=O)c2ccc(OC)cc2)cc1`, for which the growth rescue is 614% (active).

For `COC(=O)c1scc(C)c1NC(=O)CSc1ccc(Cl)cc1`, the growth rescue was -2.32%.

As for `O=C(O)CC(CC(=O)N1CCOCC1)c1ccccc1` (configuration not stated), the growth rescue was -13.1%.

For `COc1ccc(OC)c(NC(=O)COC(=O)Cc2ccsc2)c1`, the growth rescue is 24.6%.

As to `CC1(C)SC2C(NC(=O)COc3ccccc3)C(=O)N2C1C(=O)O` (configuration not stated), the growth rescue was 3.56%.

Take `CC(=C/c1ccccc1)/C=N/NC(=O)c1cc(C)oc1C`: the growth rescue was 2.01%.

For the compound `COc1cc(CO)ccc1OCC(=O)Nc1cccc2ccccc12`, the growth rescue is 314% (active).

In the case of `Cc1ccc(CNC(=O)COC(=O)C2CCC2)cc1`, the growth rescue was -6.16%.
